According to PMC4336329 (PLoS ONE, 2015):
The whole screen tested about 310,000 compounds, of which about 14,000 (4.5%) showed an effect of 50% or more. The effect is printed as a negative number. The entries come from a sample that favours strong results as a whole.

Target: human ether-à-go-go-related gene (hERG) potassium channel (human, UniProt Q12809)
Assay: primary screen, population patch clamp on CHO cells stably expressing hERG; higher = less effect of the substance
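Further: peak tail current of the secondary pulse compared with the same well before compound.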

Sequence of human ether-à-go-go-related gene (hERG) potassium channel (Q12809 whole entry, looked up): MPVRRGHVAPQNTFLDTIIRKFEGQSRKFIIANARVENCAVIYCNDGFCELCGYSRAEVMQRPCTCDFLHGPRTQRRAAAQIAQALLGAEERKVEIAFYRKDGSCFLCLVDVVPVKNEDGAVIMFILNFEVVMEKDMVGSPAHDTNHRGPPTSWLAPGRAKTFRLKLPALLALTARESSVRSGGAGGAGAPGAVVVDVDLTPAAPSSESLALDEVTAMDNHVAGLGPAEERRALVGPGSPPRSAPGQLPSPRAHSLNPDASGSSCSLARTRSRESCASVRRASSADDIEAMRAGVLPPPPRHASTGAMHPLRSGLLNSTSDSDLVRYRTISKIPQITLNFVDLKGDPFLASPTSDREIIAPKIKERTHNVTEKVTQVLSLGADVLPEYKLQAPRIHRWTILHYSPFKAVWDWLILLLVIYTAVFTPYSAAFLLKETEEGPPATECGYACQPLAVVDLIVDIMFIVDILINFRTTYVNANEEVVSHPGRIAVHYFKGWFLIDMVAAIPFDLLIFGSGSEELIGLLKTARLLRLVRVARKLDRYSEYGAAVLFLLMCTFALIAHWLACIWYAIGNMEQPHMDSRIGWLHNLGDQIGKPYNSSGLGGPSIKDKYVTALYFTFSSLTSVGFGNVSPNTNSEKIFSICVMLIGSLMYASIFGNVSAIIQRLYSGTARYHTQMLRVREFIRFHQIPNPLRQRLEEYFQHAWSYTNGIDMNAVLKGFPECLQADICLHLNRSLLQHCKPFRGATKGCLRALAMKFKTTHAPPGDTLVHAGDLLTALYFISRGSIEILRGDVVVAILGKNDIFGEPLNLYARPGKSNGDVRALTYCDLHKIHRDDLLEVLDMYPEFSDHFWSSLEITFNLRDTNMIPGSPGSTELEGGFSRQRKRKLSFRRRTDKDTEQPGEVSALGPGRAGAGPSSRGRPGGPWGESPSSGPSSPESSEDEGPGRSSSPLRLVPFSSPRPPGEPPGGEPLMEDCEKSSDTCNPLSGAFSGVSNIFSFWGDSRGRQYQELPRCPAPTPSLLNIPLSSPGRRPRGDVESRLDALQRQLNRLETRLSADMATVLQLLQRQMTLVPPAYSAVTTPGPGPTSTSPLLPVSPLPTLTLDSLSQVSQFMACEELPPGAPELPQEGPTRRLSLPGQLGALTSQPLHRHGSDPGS

Compound	hERG current change (%, negative = inhibition) at 10uM
Cn1c(=O)n(C)c2cc(N3CCCCC3)c(NC(=O)c3cccc(Cl)c3)cc21	14.8%
CCCN1CCN(C(=S)Nc2ccc([N+](=O)[O-])cc2)CC1	-52.1%
CCOc1nc2cnccc2n(CC(=O)Nc2ccccc2C(=O)OC)c1=O	-1.11%
CC(=O)c1cccc(NC(=O)CSc2ccc(-c3ccccn3)nn2)c1	-13.6%
Cc1ccc(S(=O)(=O)N2CCOCC2)cc1C(=O)OCCOc1cccc(Cl)c1	-9.45%
O=C(NCc1ccccc1)N1CCC(Cc2ccccc2)CC1	10.5%
COc1ccc(-c2cc(N)n(CCC#N)n2)c(OC)c1	4.12%
COc1ccc(-n2c(Cc3cccn3C)nnc2SCC(=O)Nc2cc(Cl)ccc2OC)cc1	-97.9%
COc1ccc(CNC(=O)c2cccc(NC(=O)c3ccccc3)c2)cc1	-71.5%
CCOc1ccc(N2C(=O)/C(=C/c3cccs3)N(CC(=O)OC)C2=S)cc1	-28%
COC(=O)c1ccc(NC(=O)C2CCCN(S(=O)(=O)c3cnc[nH]3)C2)cc1 (centres unmarked)	3.35%
COc1ccc(N2CCN(c3nc(NCCO)nc(N4CCOCC4)n3)CC2)cc1	-1.07%
C/C=C/c1cc(OC)c2c(c1)[C@H](C)[C@@H](c1ccc(O)c(OC)c1)O2	15.9%
CCOC(=O)C1(Cc2ccccc2)CCN(Cc2cccn2-c2nccs2)CC1	-82%
COC1c2ccccc2C(=O)N1Cc1ccc(F)cc1 (centres unmarked)	5.48%
O=C(Nc1cccnc1)c1ccc(S(=O)(=O)N2CCCCCC2)cc1	5.14%
Cc1ccc(CN2CCN(Cc3cccn3-c3nccs3)CC2CCO)cc1 (centres unmarked)	-77.3%
O=C(NCCSc1ncc(-c2ccc(F)cc2)[nH]1)c1ccco1	-37.1%
CC1CN(c2nc(Nc3ccccc3)nc(N)c2[N+](=O)[O-])CC(C)O1 (centres unmarked)	-22.2%
CCOC(=O)C1CCCN(C(=O)c2sc3nc(-c4ccc(F)cc4)cn3c2C)C1 (centres unmarked)	-72.9%
Cc1ncc([N+](=O)[O-])n1CC(=O)Nc1ccc(F)cc1F	13.3%
CCc1ccc2c(COC(=O)C3CSC4(C)CCC(=O)N34)cc(=O)oc2c1 (centres unmarked)	-61.1%

Compound	hERG current change (%, negative = inhibition) at 10uM
O=S(=O)(c1ccccc1)N1CCC(n2nnc3cc(F)ccc32)CC1	-27.7%
CCOC(=O)c1sc(NC(=O)CSc2ncn(-c3ccccc3)n2)nc1C	7.23%
Cc1ccc(-n2ncc3c2CC(C)(C)CC3NC(=O)c2cc[n+]([O-])cc2)cc1 (centres unmarked)	-75.4%
CN(C)CCCN(C(=O)CCc1ccccc1)c1nc2ccc(Cl)cc2s1.Cl	-24.4%
COC(=O)CNC(=O)c1ccc(C)s1	-0.614%
CCOc1ccccc1CNC(=O)c1ccc(NC(=O)C2=CSCCO2)cc1	7.72%
Cc1nn(C)c(C)c1S(=O)(=O)NC1CCCC1	-12%
O=C(CN1C(=O)COc2ccccc21)NCCCN1CCN(Cc2ccccc2)CC1	-11.7%
O=C(/C=C/c1ccc(Cl)cc1)Nc1ccc(CN2CCOCC2)cc1	-28%
O=C(NCCc1cn[nH]c1)C1CCC(=O)N(CCc2cccc(F)c2)C1 (centres unmarked)	25.1%
COc1ccc(-c2cc(=NCC(=O)O)c3ccccc3o2)cc1.[O-][Cl+3]([O-])([O-])O	-31.5%
COc1ccc(OC)c(CN2CCC(CNC(=O)Nc3cccc(Cl)c3)CC2)c1	-60.8%
N#Cc1c(-c2ccccc2)nc(-c2ccccc2)[nH]c1=O	13.4%
O=C1CCN(CCc2ccccc2)CCN1[C@H](CO)Cc1ccccc1	-44.4%
O=C(COc1ccc(-c2ccccc2)cc1)N1CCN(C(=O)c2cccs2)CC1	-41.8%
COc1ccccc1N1CCN(Cc2cccc(Br)c2)CC1.O=C(O)C(=O)O	-5.27%
Cc1cccc(Cn2c(N(C)Cc3ccccc3)nc3c2c(=O)[nH]c(=O)n3C)c1	-9.99%
CC(C)(C)C(=O)c1cn(Cc2ccccc2)c2ccccc12	-4.12%
CCc1ccc2oc(-c3ccc(OC)cc3)cc(=[NH+]c3cccc(C(=O)O)c3)c2c1.F[B-](F)(F)F	5%
COc1ccc([N+](=O)[O-])cc1NC(=O)C1CCCN1S(=O)(=O)c1cccs1 (centres unmarked)	-18.1%
Cc1c(CCOC(=O)c2cccc([N+](=O)[O-])c2)sc[n+]1CC(=O)c1ccccc1.[Br-]	-51.1%
C=CCOC(=O)c1cn(CC)c2nc(C)ccc2c1=O	-5.77%

Compound	hERG current change (%, negative = inhibition) at 10uM
CCN(c1ccccc1)S(=O)(=O)c1cccc(C(=O)NCC2(N(C)C)CCCCC2)c1	-60.5%
COc1ccc(-c2csc(N(Cc3ccccc3)C(=O)COc3ccc(Cl)cc3)n2)cc1	4.31%
Cc1ccc(CSc2nc3c(c(N(C)C)n2)CCCC3)cc1	-5.63%
COc1ccccc1NC(=O)CSc1ccc2nnc(-c3ccc(C)cc3)n2n1	-26.6%
c1ccc(CSc2nnc(-c3ccco3)n2Cc2ccccc2)cc1	-46%
CS(=O)(=O)n1nc(-c2ccco2)nc1N	20.3%
CCOC(=O)c1ccc(NS(=O)(=O)c2c(C)nc3sccn3c2=O)cc1	1.63%
Cc1cc2nc(C3CCN(Cc4nnnn4Cc4ccccc4)CC3)[nH]c2cc1C	-52.3%
CC(/C=N/n1cnnc1)=C\c1ccco1	-16.9%
CC(C)NC(=O)[C@]1(C)CCC[C@@]2(C)C3CC[C@@]4(C)C[C@]3(CCC21)CC4=O (some centres unmarked)	6.23%
O=C(NCC(c1cccnc1)N1CCN(c2ccc(F)cc2)CC1)Oc1ccccc1 (centres unmarked)	-26.4%
CC1=CCC2C(=O)N(CCc3c[nH]c4ccccc34)C(=O)C2C1 (centres unmarked)	-9.31%
COc1ccccc1CNC(=O)CCS(=O)(=O)Cc1ccc(C)cc1	11.3%
CN(C)c1ccc(/C=N/NC(=O)c2cccc(N3CCCC3=O)c2)cc1	12.7%
CCOC(=O)C1CCN(C(=O)C2CCN(S(=O)(=O)CC)CC2)CC1	-2.7%
COc1ccc(CCNCC(O)COc2cccc(Br)c2)cc1OC (centres unmarked)	-67.3%
N#CC[C@H](Cc1ccccc1)N1CCN(CCc2ccccc2)CCC1=O	16.5%
O=C(Cc1ccc(Cl)cc1)Nc1ccc(C(=O)N2CCCCC2)cc1	14.5%
Oc1ccc2ccccc2c1C=Nc1ccc(N2CCOCC2)cc1	3.04%
O=C1CCc2cc(S(=O)(=O)N3CCC(C(=O)NC4CCCC4)CC3)ccc2N1	-4.68%
Cc1cc(Nc2ccc(C)c(C)c2)c2ccccc2n1	-66.9%
O=C(NCc1ccc2c(c1)OCO2)C1(S(=O)(=O)c2ccccc2)CC1	13.4%

Compound	hERG current change (%, negative = inhibition) at 10uM
COCCNc1c([N+](=O)[O-])c(=O)n(-c2ccccc2)c2ccccc12	-25.2%
Cc1ccccc1-n1ncc2c1CC(C)(C)CC2NC(=O)c1ccncc1 (centres unmarked)	-47.4%
CN1CCc2c(sc(NC(=O)c3ccc(S(=O)(=O)N4CCCCCC4)cc3)c2C(N)=O)C1	5.51%
CC(=O)N1CCc2cc(S(=O)(=O)NCCC(=O)Nc3cccc(C)c3C)ccc21	0.058%
O=C(c1ccccc1)N1CCN=C1SCc1ccc([N+](=O)[O-])cc1	-56.4%
CC1SC2(CN3CCC2CC3)NC1=O (centres unmarked)	18%
CC(=O)Nc1ccc(S(=O)(=O)N(C)CC(=O)OCC(=O)Nc2ccc3c(c2)OCO3)cc1	9.31%
O=C(O)CSc1cc(C(F)(F)F)nc(-c2ccccn2)n1	5.55%
O=c1[nH]c(=S)n(C2CC2)c(O)c1C=NCC1CCCO1 (centres unmarked)	-6.97%
Cc1c(N(C)C)c(=O)n(-c2ccccc2)n1C	19.1%
COc1ccccc1N1CCN(C(=O)CN(c2ccc(C)c(C)c2)S(C)(=O)=O)CC1	-6.02%
CCC(c1nnnn1C1CCCCC1)N1CCN(C2CCCC2)CC1.Cl (centres unmarked)	-3.77%
CSc1snnc1-c1ccccc1	25.6%
Cn1c(=O)n(C)c2cc([N+](=O)[O-])c(N3CCN(C(=O)c4ccccc4)CC3)cc21	-36.1%
COCCn1c(SCC(=O)Nc2c(C)n(C)n(-c3ccccc3)c2=O)nnc1-c1ccncc1	5.95%
CCOc1ccccc1CN1CCN(S(=O)(=O)CC)CC1.O=C(O)C(=O)O	10.7%
O=C(Nc1ccc(CN2CCOCC2)cc1)c1ccc(-c2ccc(Cl)cc2Cl)o1	-7.54%
O=C(/C=C/c1ccccc1)Nc1ccc(CN2CCOCC2)cc1	-62.5%
CN(C)c1ccc(/C=N/NC(=O)c2ccc(-n3cnnn3)cc2)cc1	10.8%
Cc1cc(NC(=O)C23CC4CC(CC(C4)C2)C3)n[nH]1	-0.917%
